This passage reports Potency, viability change, negative = cytotoxic and activity change, negative = inhibition results from PubChem BioAssay (Tox21).

Records with an inconclusive call do not appear. A call without a number means that no potency is given here. Activity calls are given as the source filed them. Calls follow the shape of the dose curve; as a rule, active = well fitted curve in the direction sought with a large enough effect in the repeat runs; inconclusive = weak or mixed curves; inactive = no such curve, though single readings can be large; an effect the other way counts as inactive or inconclusive.
Potency is read from the fitted curve at half-maximal effect.

Sequence of Luciferin 4-monooxygenase (Photinus pyralis) (P08659 whole entry, looked up): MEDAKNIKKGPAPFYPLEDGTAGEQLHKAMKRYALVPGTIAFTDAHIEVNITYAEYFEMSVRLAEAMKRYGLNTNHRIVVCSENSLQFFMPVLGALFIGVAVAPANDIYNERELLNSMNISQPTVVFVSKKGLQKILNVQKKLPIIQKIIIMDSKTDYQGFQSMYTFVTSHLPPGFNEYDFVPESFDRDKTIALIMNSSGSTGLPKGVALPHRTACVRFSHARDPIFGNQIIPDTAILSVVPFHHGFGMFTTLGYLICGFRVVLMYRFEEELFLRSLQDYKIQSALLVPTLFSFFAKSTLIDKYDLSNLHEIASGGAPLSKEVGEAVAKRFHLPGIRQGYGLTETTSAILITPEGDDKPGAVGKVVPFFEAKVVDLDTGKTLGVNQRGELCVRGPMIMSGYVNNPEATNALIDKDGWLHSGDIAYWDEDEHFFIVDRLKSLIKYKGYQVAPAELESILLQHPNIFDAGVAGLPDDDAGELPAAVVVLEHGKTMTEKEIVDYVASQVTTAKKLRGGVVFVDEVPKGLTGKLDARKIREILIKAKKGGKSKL

Test system in the first assay: not listed separately
Put plainly: qHTS assay to identify small molecule antagonists of the estrogen related receptor (ERR) signaling pathway from Tox21 library - cell viability counter screen (AID 1224834). Also: nearly all actives have a fitted effect of over 30% in size. The conditions noted are these: ERR reporter cells viability, CellTiter-Fluor, 17.5 h; series mostly up to 92.4 µM. In short, it runs like this: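 CellTiter-Fluor fluorescence, read after 30 min at 37 C, measures viability of ERR cells. Cells plated at 2,000/well and incubated 6 h before pin-tool compound addition, then exposed 17.5 hours at 37 C.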
(In qHTS, concentration-response curves come from the screen itself.)
With `CCOC=C(C(=O)OCC)C(=O)OCC`, the Potency entry is “inactive”.
On to `NC(=O)C1CO1` (stereo not given), for which the Potency result was “inactive”.
With `O=[N+]([O-])c1ccc(CO)cc1`, the Potency result is “inactive”.
In the case of `CCC(=O)OC/C=C(\C)CCC=C(C)C`, the Potency entry was “inactive”.
With `c1ccc(-c2nc3ccccc3[nH]2)cc1`, the Potency result is “inactive”.
For `CCOC(=O)[C@H](O)[C@@H](O)C(=O)OCC`, the Potency result was “inactive”.
Turning to `CCN(CC)c1ccc(N=Nc2ccccc2)cc1`, the Potency was 24.3 µM (active).
As to `CC(c1cc(C(C)(C)C)cc(C(C)(C)C)c1O)c1cc(C(C)(C)C)cc(C(C)(C)C)c1O`, the Potency result is “inactive”.
On to `C1=CCCC1`, for which the Potency entry was “inactive”.
Turning to `C=C[Si](C)(C)Cl`, the viability change, negative = cytotoxic was 5.38% [at 8.39 µM] (inactive).
As for `N#CCCOCCC#N`, the Potency result was “inactive”.
For `CCCCCCCCCCCCS(=O)(=O)Cl`, the viability change, negative = cytotoxic is -1.38% [at 19 µM] (inactive).
In the case of `CC1(C)[C@H](C(=O)OCc2cccc(Oc3ccccc3)c2)[C@@H]1C=C(Cl)Cl`, the Potency entry was “inactive”.
Regarding `O=C(CCN1CCC(c2ccccc2)C1)c1ccc2c(c1)OCCO2` (stereo not given), the Potency result is “inactive”.
With `O=C(O)C[C@H](O)C[C@H](O)/C=C/c1c(C2CC2)nc2ccccc2c1-c1ccc(F)cc1`, the viability change, negative = cytotoxic is 0.576% [at 19 µM] (inactive).
For the compound `CC(C)=NNC(N)=S`, the Potency result is “inactive”.
Regarding `NC(=O)c1ccccc1Cl`, the Potency entry is “inactive”.
In the case of `CC(C)(C)C1=CC(=O)C(C(C)(C)C)=CC1=O`, the Potency result was “inactive”.
Still for that read-out and setting: the entry for `O=C1OC(=O)c2cc(-c3ccc4c(c3)C(=O)OC4=O)ccc21` is “inactive”.
In the case of `CC(C)=CCC[C@H](C)CC=O`, the Potency result is “inactive”.
Take `CN(C[C@@H](CC[N+]12CCC(C3CCCCC3)(CC1)CC2)c1ccc(Cl)c(Cl)c1)C(=O)c1cc(C(F)(F)F)cc(C(F)(F)F)c1`: the Potency is 48.6 µM (active).
Turning to `CCNc1nc(NC(C)(C)C)nc(OC)n1`, the Potency result was “inactive”.
Take `CN(C/C=C/c1ccccc1)Cc1cccc2ccccc12`: the Potency entry was “inactive”.
For the compound `CSc1ccc(O)cc1C`, the Potency entry was “inactive”.
On the same count and under the same terms, next, `COc1ccc(OC)c(N=Nc2c(O)ccc3ccccc23)c1`: 24.3 µM (active); `CCCCCCCCOC(=O)c1cc(O)c(O)c(O)c1`: 24.3 µM (active).
`CO[Si](OC)(c1ccccc1)c1ccccc1`: the Potency result is “inactive”.
For the compound `COc1c(Br)cc(Br)c(C)c1Br`, the Potency result is “inactive”.
Consider `C=CC(=O)O[C@H]1C[C@@H]2CC[C@@]1(C)C2(C)C`, for which the Potency result is “inactive”.
For `C=CC(C)(C)O`, the Potency entry is “inactive”.
For the compound `Oc1ccc2c(c1)CCC2`, the Potency result is “inactive”.
With `C=CC(=O)OCC(Br)CBr` (stereo not given), the Potency entry was “inactive”.
Consider `C1CCSC1`, for which the Potency result is “inactive”.
Consider `CC1CCC(C(C)(C)O)CC1` (stereo not given), for which the Potency entry was “inactive”.
`Cc1ccc(C=O)cc1`: the Potency entry is “inactive”.
Still for that read-out and setting: the figure for `CC(O)(c1ccc(Cl)cc1)c1ccc(Cl)cc1` is 61.1 µM (active); for `Cc1cc(F)ccc1-c1cc(N2CC[C@@H](O)[C@H]2CO)ncc1N(C)C(=O)C(C)(C)c1cc(C(F)(F)F)cc(C(F)(F)F)c1` it is 42.6 µM (active).
Regarding `Cc1ccc(S(=O)(=O)C(I)I)cc1`, the Potency is 61.1 µM (active).
As to `COc1cc(C(C)C)ccc1C`, the viability change, negative = cytotoxic is 2.54% [at 19 µM] (inactive).
Take `CCCCC/C=C\C=C\C(=O)OCC`: the Potency is 71.5 µM (active).

The target in the next assay is Luciferin 4-monooxygenase (Photinus pyralis) (UniProt P08659). Kind of assay: qHTS assay to identify small molecule inhibitors of firefly luciferase (AID 1224835). Also: nearly all actives have a fitted effect of over 25% in size. The conditions noted are these: purified P. pyralis luciferase, luminescence inhibition; series mostly up to 115 µM. In a few lines:
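Inhibition of purified Photinus luciferase is measured by luminescence. Substrate levels (D-luciferin, ATP) sit at their KM values. Each compound is tested in a concentration series.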
Consider `CCOC=C(C(=O)OCC)C(=O)OCC`, for which the Potency result was “inactive”.
Take `NC(=O)C1CO1` (stereo not given): the Potency result is “inactive”.
Take `O=[N+]([O-])c1ccc(CO)cc1`: the Potency entry is “inactive”.
As to `CCC(=O)OC/C=C(\C)CCC=C(C)C`, the Potency entry was “inactive”.
Consider `c1ccc(-c2nc3ccccc3[nH]2)cc1`, for which the Potency was 5.64 µM (active).
As for `CCOC(=O)[C@H](O)[C@@H](O)C(=O)OCC`, the Potency result was “inactive”.
The same measure, in the same setting: next, `CCN(CC)c1ccc(N=Nc2ccccc2)cc1`: 0.502 µM (active).
With `CC(c1cc(C(C)(C)C)cc(C(C)(C)C)c1O)c1cc(C(C)(C)C)cc(C(C)(C)C)c1O`, the Potency entry was “inactive”.
For the compound `C1=CCCC1`, the Potency entry is “inactive”.
On to `C=C[Si](C)(C)Cl`, for which the activity change, negative = inhibition is 5.1% [at 10.5 µM] (inactive).
As to `N#CCCOCCC#N`, the Potency entry was “inactive”.
As for `CCCCCCCCCCCCS(=O)(=O)Cl`, the activity change, negative = inhibition was -13.9% [at 23.6 µM] (inactive).
As for `CC1(C)[C@H](C(=O)OCc2cccc(Oc3ccccc3)c2)[C@@H]1C=C(Cl)Cl`, the Potency entry was “inactive”.
Take `O=C(CCN1CCC(c2ccccc2)C1)c1ccc2c(c1)OCCO2` (stereo not given): the Potency result is “inactive”.
As to `O=C(O)C[C@H](O)C[C@H](O)/C=C/c1c(C2CC2)nc2ccccc2c1-c1ccc(F)cc1`, the activity change, negative = inhibition was 5.31% [at 23.6 µM] (inactive).
As to `CC(C)=NNC(N)=S`, the Potency result was “inactive”.
Consider `NC(=O)c1ccccc1Cl`, for which the Potency result is “inactive”.
Consider `CC(C)(C)C1=CC(=O)C(C(C)(C)C)=CC1=O`, for which the Potency result was “inactive”.
`O=C1OC(=O)c2cc(-c3ccc4c(c3)C(=O)OC4=O)ccc21`: the Potency entry was “inactive”.
Consider `CC(C)=CCC[C@H](C)CC=O`, for which the Potency entry was “inactive”.
Still for that read-out and setting: next, `CN(C[C@@H](CC[N+]12CCC(C3CCCCC3)(CC1)CC2)c1ccc(Cl)c(Cl)c1)C(=O)c1cc(C(F)(F)F)cc(C(F)(F)F)c1`: “inactive”; `CCNc1nc(NC(C)(C)C)nc(OC)n1`: “inactive”; `CN(C/C=C/c1ccccc1)Cc1cccc2ccccc12`: “inactive”.
`CSc1ccc(O)cc1C`: the Potency entry was “inactive”.
As for `COc1ccc(OC)c(N=Nc2c(O)ccc3ccccc23)c1`, the Potency was 6.33 µM (active).
Same read-out and setting: next, `CCCCCCCCOC(=O)c1cc(O)c(O)c(O)c1`: “inactive”; `CO[Si](OC)(c1ccccc1)c1ccccc1`: “inactive”; `COc1c(Br)cc(Br)c(C)c1Br`: “inactive”.
For `C=CC(=O)O[C@H]1C[C@@H]2CC[C@@]1(C)C2(C)C`, the Potency result is “inactive”.
For `C=CC(C)(C)O`, the Potency entry is “inactive”.
`Oc1ccc2c(c1)CCC2`: the Potency entry is “inactive”.
For `C=CC(=O)OCC(Br)CBr` (stereo not given), the Potency entry was “inactive”.
On the same count and under the same terms, the entry for `C1CCSC1` is “inactive”; for `CC1CCC(C(C)(C)O)CC1` (stereo not given) it is “inactive”; for `Cc1ccc(C=O)cc1` it is “inactive”.
Same read-out and setting: next, `CC(O)(c1ccc(Cl)cc1)c1ccc(Cl)cc1`: “inactive”; `Cc1cc(F)ccc1-c1cc(N2CC[C@@H](O)[C@H]2CO)ncc1N(C)C(=O)C(C)(C)c1cc(C(F)(F)F)cc(C(F)(F)F)c1`: “inactive”.
On to `Cc1ccc(S(=O)(=O)C(I)I)cc1`, for which the Potency was 39.9 µM (active).
In the case of `COc1cc(C(C)C)ccc1C`, the activity change, negative = inhibition is 1.91% [at 23.6 µM] (inactive).
Regarding `CCCCC/C=C\C=C\C(=O)OCC`, the Potency entry was “inactive”.
